Source: PubChem (National Center for Advancing Translational Sciences (NCATS))
The entries come from a sample that favours hits as a whole.
Pf Dd2 growth: blocks in vitro growth of P. falciparum Dd2 | P. falciparum Dd2 growth, SYBR Green, 72 h | Potency, µM (doses to about 28.9 µM), for the others: at the top dose activity, negative = inhibition, most hits filed as inhibitors | 120,000 tested, 4.3% active; active means well fitted inhibition curve with a large enough effect;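 further: plate controls were DMSO vehicle for no effect and reference drug for full effect; nearly all actives have a fitted effect of over 65% in size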
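Infected erythrocytes (Dd2, 0.3% parasitemia, 2.5% hematocrit final) are added to compound in RPMI-1640/Albumax II medium, grown 72 h at 37C in low oxygen, then lysed with saponin/Triton-X containing SYBR Green and read by fluorescence.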
Active calls of the source: *; i = inactive; [ ] = another dose, or the depositor's remark. Potency means the concentration at half of the fitted maximal effect.

SMILES	Pf Dd2 growth
Cc1ccccc1-n1cc(CN(C)Cc2nc(-c3ccc(C(F)(F)F)cc3)no2)cn1	0%
O=C1NCCN2CC3(CCN(S(=O)(=O)c4ccccc4)CC3)CC12 (stereo not drawn)	3%
CCc1ccc(C2CC(=O)c3c([nH]c(C(=O)OCCOc4ccccc4)c3C)C2)cc1 (stereo not drawn)	5µM*
Cc1cccc(C(=O)N[C@@H]2CN(Cc3cccnc3)C[C@H]2CN(C)C)c1	-15%
CC(C)S(=O)(=O)N1CCCN(C(=O)C2CC2)C(c2ccccc2)CC(=O)NCC1 (stereo not drawn)	-8%
O=C(NCCc1ccccc1)c1ccc2c(c1)N(Cc1c(F)cccc1Cl)C(=O)CS2	i
CO[C@@H]1CO[C@H]2[C@@H]1OC[C@@H]2NS(=O)(=O)c1ccccc1C#N	10%[44.1 µM]
O=C1CC(c2ccccc2)N(Cc2ccncc2)CCCN(C(=O)CN2C(=O)CCC2=O)CCN1 (stereo not drawn)	-19%
Cc1ccc(CCNC(=O)CN2C(=O)COc3ccc(S(=O)(=O)N4CCCC4)cc32)cc1	11%
COc1ccc(CCNc2nc(SCc3ccccc3Cl)nc3ccccc23)cc1OC	3.5µM*
CC1(CCCCN2CCOCC2)COc2ccc(C(=O)NCc3ccc(F)cc3)cc2N1 (stereo not drawn)	i
Cn1cc(-c2cc3c(ccn3Cc3ccncc3)c(N3CCOCC3)n2)cn1	39%[44.1 µM]
CCOc1ccccc1NC(=O)CSc1nc2c(c(=O)[nH]1)CCC2	i
O=C(NCCCc1nc2ccccc2[nH]1)C1CCCN(C2CCCC2)C1 (stereo not drawn)	-14%
Cc1ccc(-c2nc(C)c(CCNC(=O)C(=O)Nc3ccc4c(c3)OCO4)s2)cc1	18%
O=C(O)CCC(=O)N1Cc2ccccc2CC2(CCCN2CC2CCCCC2)C1 (stereo not drawn)	0%
CCOc1ccc(-c2nonc2NC(=O)c2ccco2)cc1	32%
COc1cc(NC(=O)Nc2nnc(N3CCCCC3)s2)cc(OC)c1	-8%
Cc1ccc(-n2nc(CO)c(C(=O)NCCO)n2)cc1	48%
O=C(Cc1ccsc1)Nc1cccc(-c2nnc3n2CCCC3)c1	8.9µM*
CC1CCCN(CCCNC(=O)c2cc3c(Cl)nc4ccccc4c3s2)C1 (stereo not drawn)	4.5µM*
Cc1noc(C)c1[S+](=O)([O-])N1CCCC2(COc3ccccc3C(=O)N2)C1 (stereo not drawn)	-13%
O=C(CCCc1ccccc1)N1CC2CC(C1)[C@H]1CCCC(=O)N1C2 (stereo partly drawn)	-8%
COCC(=O)N1CCc2nc(-c3ccccc3)nc(-c3ccc(OC)cc3)c2C1	-8%
CC(=O)N1CC2(CCCN2C2COC2)Cc2ccccc21 (stereo not drawn)	3%[44.1 µM]
SMILES	Pf Dd2 growth
CCCNC(=O)N1CCC(c2noc(COCCOC)n2)CC1	0%
CCN(CC)CCNC(=O)c1nn(-c2ccc(OC)c(Cl)c2)c(=O)c2c1c1ccccc1n2C	13%
COc1cccc(CN2C[C@@H](COCC3CC3)[C@H](c3ccncc3)C2)n1	11µM*
COc1ccc(C2Cn3nnc(C(=O)N4CCN(C(=O)c5cccs5)CC4)c3CO2)cc1 (stereo not drawn)	-10%
O=C(Nc1ccccc1)N1CCC(Oc2ccccc2-c2nc(-c3cnccn3)no2)C1 (stereo not drawn)	i
Cc1ccc(C(=O)NC2CCN(c3cc(-c4cccs4)[nH]n3)CC2)cc1F	11µM*
CN(Cc1ccsc1)c1ccc(C(=O)N2CCCN(c3ncccn3)CC2)cn1	-10%
CNC(=O)Nc1ccc(C)n(CC(=O)N2CCN(c3cc(C)ccc3C)CC2)c1=O	i
O=C(COc1ccccc1F)Nc1ccc(-c2nc3ccccc3s2)cc1	-4%
COc1ccc(Cl)cc1NC(=O)CN(C)S(=O)(=O)c1ccc(Br)s1	i
O=C(Cn1cccc1-c1nc(-c2ccccc2)no1)NCc1ccc(Cl)cc1	0%
Cc1ccc(-c2ccccc2C=O)cc1Cl	14%[44.1 µM]
C#CCNC(=O)C[C@@H]1O[C@H](CNS(=O)(=O)c2ccc(C)cc2)[C@@H](O)[C@H]1O	18%[44.1 µM]
Cc1cc(C)cc(-c2[nH]nc3ncc(-c4ccsc4)nc23)c1	-2%[44.1 µM]
Cc1ccc(-c2nc(C)c(CCNS(=O)(=O)c3ccc(F)c(C(F)(F)F)c3)s2)cc1	-13%
O=C(CC1CC1)N1CCC(Oc2cnc3c(ccn3-c3cncnc3)c2)CC1	i
Cc1ccc(C)c(S(=O)(=O)c2cn(C)c3cc(F)c(F)cc3c2=O)c1	10%
CCOC(=O)c1c(NC(=O)c2cc3nc(-c4ccc(Br)cc4)cc(C(F)(F)F)n3n2)sc(C(C)=O)c1C	5%
Cc1c(Cl)cccc1-n1ncc(C(=O)Nc2ccc(F)cc2F)c1C1CCN(C(=O)OC(C)(C)C)CC1	-3%
OC[C@@H]1O[C@H](CNCc2ccc(F)cc2)[C@H](N2CCCC2)[C@@H]1O	i
CCS(=O)(=O)c1ccccc1C(=O)N(Cc1cccnc1)c1nc2cc(C)c(C)cc2s1	-1%
COc1cc(CN2C[C@@H](CO)[C@H](NC(C)=O)C2)cc(OC)c1	-14%
COC(C)(C)C(=O)N[C@H]1CN(Cc2cccc(C#N)c2)C[C@@H]1C(C)C	i
CCOCC(=O)NC1CCN(c2cnn(Cc3ccccc3)c(=O)c2)CC1	-1%
OC[C@@H]1O[C@H](CN(Cc2cccc(Cl)c2)Cc2cccc(Cl)c2)C(N2CCOCC2)[C@@H]1O (stereo partly drawn)	i
SMILES	Pf Dd2 growth
COc1ccc(N2CCN(C(=O)CN3CCSc4ccccc43)CC2)cc1	7%
Cc1ccc(C(=O)Nc2ccc(NC(=O)c3cccs3)cc2)cc1C	43%
Cc1ccc(C)c(CN2C(=O)CSc3ccc(C(=O)NCc4ccccc4)cc32)c1	-14%
CC(C)NC(=O)c1ccc(Cn2ccn3nc4c(c3c2=O)CCCC4)cc1	-4%
CNC(=O)CCc1ccnc(N2CCCC2)c1	17%
Cn1cc(CN2C[C@H](C(=O)NCc3cccc(F)c3)C[C@H]2c2cccc(C(F)(F)F)c2)cn1	8.9µM*
O=C1c2c(nc(COc3cccc(Cl)c3)n2Cc2ccccc2)NCCN1CC1CC1	-30%[44.1 µM]
Cc1ccc(C2=Nc3ccccc3N(CC(=O)NCc3ccccc3Cl)C(=O)C2)cc1C	11µM*
CC(C)c1cccc(C(C)C)c1NC(=O)N1CCc2c(c3cc(F)ccc3n2C)C1	-14%
CCC1CCCCN1C(=O)CSc1nc2c([nH]c3ccccc32)c(=O)n1-c1ccc(OC)cc1 (stereo not drawn)	13µM*
CCCC(=O)Nc1c(C(=O)N2CCN(c3ccccc3)CC2)oc2ccccc12	120%[5.79 µM]
O=[S+]1([O-])NCC2(CCN(Cc3ccc(F)cc3)CC2)Nc2ccccc21	8.9µM*
CNC(=O)Nc1ccc(C)n(CC(=O)NCc2cc(C)ccc2C)c1=O	-8%
COc1ccc(-c2cn3c(n2)sc2cc(C(=O)Nc4ccc(C)c(Cl)c4)ccc23)cc1	6.3µM*
CN1C[C@H](NC(=O)c2cnccn2)CCC[C@@H](C(=O)N(C)Cc2cccnc2)CC1=O	-9%[44.1 µM]
